The values below come from PubChem BioAssay (NCI).

Molecules are shown by their SMILES. About 83,000 compounds went through this panel and 20% of them were active in at least one assay; those are over-represented in the sample as a whole.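 Method: cells in 96-well plates; compound added at one concentration; 48 h incubation; percent growth measured; values under 10 scored active.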 Calls of active or inactive are those of the source.

In the assay the test system is OVCAR-8 ovarian. Kind of assay: NCI-60 one-dose screen, 48 h (100 = growth as untreated, 0 = no growth, -100 = all killed). Conditions: 10 µM unless noted.
`CCCc1n(Cc2ccc3ccccc3c2)cc[n+]1Cc1ccc2ccccc2c1`: the growth is -10.6% (active).

For `CC(=O)OCC(=O)[C@@]1(O)CC[C@H]2[C@@H]3CCC4=CC(=O)CC[C@]4(C)[C@@]3(F)[C@@H](O)C[C@@]21C`, the growth is 93.8% (inactive).

As to `COC(=O)[C@H](Cc1cnc[nH]1)NC(=O)[C@@H](NC(=O)Nc1cc(C(F)(F)F)cc(C(F)(F)F)c1)C(C)C`, the growth is -83.6% [100 µM] (active).

Consider `COc1ccccc1-n1c(-c2ccc(O)cc2C)cn2c3c(=O)[nH]c(=O)n(C)c3nc12`, for which the growth was 86.3% (inactive).

Turning to `Nc1nc(Nc2ccccc2SSc2ccccc2Nc2nc(N)nc(-c3cccc(Cl)c3)n2)nc(-c2cccc(Cl)c2)n1`, the growth was 90.7% (inactive).

Consider `COc1ccc2c(c1)C(=Nc1cc(OC)c(OC)c(OC)c1)C(=O)N2`, for which the growth was 105% (inactive).

Regarding `CC1C(=O)NC2=Nc3ccccc3C(=O)NN21` (stereo not given), the growth was 99.7% (inactive).

As for `CC1c2ccccc2-c2ccccc2N1C` (stereo not given), the growth was 106% (inactive).

Regarding `CCC(C)C1NC(=O)C(CCNCS(=O)(=O)O)NC(=O)C(NC(=O)C(CCNCS(=O)(=O)O)NC(=O)C(NC(=O)C(CCNCS(=O)(=O)O)NC(=O)CCCCC(C)C)C(C)O)CCNC(=O)C(C(C)O)NC(=O)C(CCNCS(=O)(=O)O)NC(=O)C(CCNCS(=O)(=O)O)NC(=O)C(C(C)CC)NC1=O` (stereo not given), the growth was 78.7% (inactive).

With `O=C(N/N=C/c1ccc(Cl)cc1Cl)c1ccccc1Nc1cccc(C(F)(F)F)c1`, the growth was 71.6% (inactive).

`COc1cnc2c(c1)C(=O)c1c-2n(CCCN2CCNCC2)c(=O)c2cc(F)ccc12`: the growth was 2.26% (active).

For `O=C(/C=C/c1cccc(Nc2ccnc3cc(Cl)ccc23)c1)c1ccc(Cl)cc1`, the growth was 45.1% (inactive).

As for `Nc1c(C(=O)Nc2cccc(Cl)c2)sc2nc3c(cc12)C(O)CCC3` (stereo not given), the growth is 36.8% (inactive).

On to `Nc1nc(Nc2ccccc2SSc2ccccc2Nc2nc(N)nc(C(Cl)(Cl)Cl)n2)nc(C(Cl)(Cl)Cl)n1`, for which the growth is 47.9% (inactive).

Turning to `Cc1ccc(/C=C(/C#N)n2nnc3ncccc32)cc1`, the growth was -1.49% (active).

As to `O=C1C=CC(=O)N1c1ccccn1`, the growth is 111% (inactive).

Regarding `c1ccc(COc2ccc(Nc3ncnc4c3cnn4-c3ccccc3)cc2)cc1`, the growth is 113% (inactive).

Turning to `CN1C(=O)C(C2=NN(C=O)C(c3ccc(F)cc3)C2)C(=O)N(C)C1=O` (stereo not given), the growth is 98.9% (inactive).

`COc1ccc(C(=O)/C=C/c2cccc(Nc3ccnc4cc(Cl)ccc34)c2)cc1`: the growth is 10.2% (inactive).

`Cc1n(Cc2ccc3ccccc3c2)cc[n+]1Cc1ccc2ccccc2c1`: the growth was 3.06% (active).

As for `O=C(/C=C/c1ccc(C(F)(F)F)cc1)c1ccc(Nc2nc(NCCO)nc(NCCO)n2)cc1`, the growth is 21.7% (inactive).

Take `O[N+]1=CC=CCC1=S.On1ccccc1=S.[Zn]`: the growth was -50.4% (active).

Turning to `Cn1c(=O)c2[nH]c(=S)n(Cc3ccccc3)c2n(C)c1=O`, the growth is 111% (inactive).

`COc1cc(/C=C/C(=O)c2c(C)n([O-])c3ccc(Cl)cc3[n+]2=O)cc(OC)c1OC`: the growth is 50.8% (inactive).

As to `COc1ccc(Oc2ccccc2NC(=O)CNC(=O)c2cccc3ccccc23)cc1`, the growth is 17% [5 µM] (inactive).

As to `CN[C@@H]1C(OC2[C@H](O[C@H]3[C@H](O)[C@@H](O)[C@H](N=C(N)N)[C@@H](O)[C@@H]3N=C(N)N)OC(C)[C@]2(O)CO)OC(CO)C(O)C1O` (stereo not given in full), the growth is 103% (inactive).

Take `CNc1nc(NC2CCCC2)nc(Sc2ccc(OC)cc2)n1`: the growth was 20.2% [100 µM] (inactive).

Consider `COc1ccc(OC)c(CCn2cncc2-c2c[nH]c3cc(Br)ccc23)c1`, for which the growth was 24.7% (inactive).

`COc1cnc2c(c1)C(=O)c1c-2n(CCCN2CCCC2)c(=O)c2cc(F)ccc12`: the growth is -13.3% (active).

`COc1cc(C2=NN(C=O)C(c3cccc(Nc4ccnc5cc(Cl)ccc45)c3)C2)cc(OC)c1OC` (stereo not given): the growth was 70% (inactive).

Turning to `N#Cc1c(-c2ccccc2)cc(-c2ccccc2)n(CCCCC(=O)O)c1=O`, the growth is 96% (inactive).

Take `CCOC(=O)/C=C1/SC(=Nc2ccc(C#N)cc2)N(Cc2ccco2)C1=O`: the growth is 54.2% (inactive).

Regarding `O=C(NCCNC(=O)Oc1cccc2ccccc12)Oc1cccc2ccccc12`, the growth is 100% (inactive).

With `Oc1ccc(/C=N/Nc2nc3ccccc3s2)c(O)c1`, the growth is 26.6% (inactive).

In the case of `C=C1CC[C@@H]2[C@](C)(COC(C)=O)[C@H](OC(C)=O)CC[C@@]2(C)[C@@H]1CC(NCc1ccccc1)C1=CCOC1=O` (stereo not given in full), the growth is 28.2% (inactive).
